From PubChem BioAssay
Active and inactive are the calls of the source. Unless noted, the rule behind the calls is not given here.

Experiments:
[1] = compounds binding Alexa647 anti-His antibody – biochemical, small-molecule microarray, 635 nm fluorescence, artefact control for SMM control protein annotation, primary screen (AID 1128); conditions: higher = more signal;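 note: score merges feature fluorescence with signal-to-noise for each printed compound spot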
[2] = tested on: Human papillomavirus type 1a E7 protein (residues 1-88); experiment: HPV1a E7 small-molecule binders, primary screen, biochemical, small-molecule microarray, residues 1-88, 635 nm (AID 1129); conditions: small-molecule microarray binding, fluorescence 635 nm; higher = more signal
[3] = biological target: Focal adhesion kinase 1 (Homo sapiens) (UniProt Q05397); experiment: PTK2 protein binding on printed compound slides – biochemical, small-molecule microarray, 635/667 nm fluorescence, BSA, DTT, primary screen (AID 1130); conditions: 635 nm fluorescence, higher = more signal;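 note: composite of spot emission at 667 nm and signal to noise over triplicate slides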
Sequence of Focal adhesion kinase 1 (Homo sapiens) (Q05397 whole entry, looked up): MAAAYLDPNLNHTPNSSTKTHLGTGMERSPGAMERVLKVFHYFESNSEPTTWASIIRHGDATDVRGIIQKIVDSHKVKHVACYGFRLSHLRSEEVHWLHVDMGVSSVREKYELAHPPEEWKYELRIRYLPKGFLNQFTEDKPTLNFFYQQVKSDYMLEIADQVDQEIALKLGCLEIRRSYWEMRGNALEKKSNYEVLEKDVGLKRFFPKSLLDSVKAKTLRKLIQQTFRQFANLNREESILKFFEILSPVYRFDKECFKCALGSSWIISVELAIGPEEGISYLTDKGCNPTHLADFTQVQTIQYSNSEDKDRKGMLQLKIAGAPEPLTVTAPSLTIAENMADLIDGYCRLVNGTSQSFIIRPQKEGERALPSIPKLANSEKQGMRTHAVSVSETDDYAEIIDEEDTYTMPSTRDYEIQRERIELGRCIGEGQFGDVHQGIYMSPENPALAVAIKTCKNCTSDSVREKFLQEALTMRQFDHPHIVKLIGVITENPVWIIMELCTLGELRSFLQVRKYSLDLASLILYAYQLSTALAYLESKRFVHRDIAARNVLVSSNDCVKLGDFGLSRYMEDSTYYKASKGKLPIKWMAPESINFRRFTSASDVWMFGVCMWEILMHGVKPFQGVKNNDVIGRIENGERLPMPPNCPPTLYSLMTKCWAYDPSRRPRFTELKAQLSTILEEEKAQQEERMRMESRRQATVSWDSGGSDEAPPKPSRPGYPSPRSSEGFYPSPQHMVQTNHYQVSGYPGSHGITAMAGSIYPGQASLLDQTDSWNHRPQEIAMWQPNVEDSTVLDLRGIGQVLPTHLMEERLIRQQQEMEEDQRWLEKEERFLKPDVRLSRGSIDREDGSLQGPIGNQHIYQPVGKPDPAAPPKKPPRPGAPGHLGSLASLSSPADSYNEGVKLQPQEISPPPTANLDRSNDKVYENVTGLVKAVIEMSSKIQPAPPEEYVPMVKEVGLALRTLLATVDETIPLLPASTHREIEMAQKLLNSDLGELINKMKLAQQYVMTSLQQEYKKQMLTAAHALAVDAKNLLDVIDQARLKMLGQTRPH

[4] = tested on: Fibrinogen (Alexa647-labelled); experiment: Alexa647-fibrinogen binding to printed small molecules – biochemical, small-molecule microarray, 635/667 nm fluorescence, artefact control for SMM control-protein annotation, profiling panel (AID 1131); conditions: fibrinogen-A647 binding fluorescence, higher = more signal;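 note: z-score merges 667 nm fluorescence with per-spot signal-to-noise over triplicate slides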
[5] = biological target: Follistatin (Homo sapiens) (UniProt P19883); experiment: FST protein binding to printed compounds – biochemical, small-molecule microarray, 635/667 nm fluorescence, primary screen (AID 1132); conditions: 635 nm fluorescence, higher = more signal
Sequence of Follistatin (Homo sapiens) (P19883 whole entry, looked up): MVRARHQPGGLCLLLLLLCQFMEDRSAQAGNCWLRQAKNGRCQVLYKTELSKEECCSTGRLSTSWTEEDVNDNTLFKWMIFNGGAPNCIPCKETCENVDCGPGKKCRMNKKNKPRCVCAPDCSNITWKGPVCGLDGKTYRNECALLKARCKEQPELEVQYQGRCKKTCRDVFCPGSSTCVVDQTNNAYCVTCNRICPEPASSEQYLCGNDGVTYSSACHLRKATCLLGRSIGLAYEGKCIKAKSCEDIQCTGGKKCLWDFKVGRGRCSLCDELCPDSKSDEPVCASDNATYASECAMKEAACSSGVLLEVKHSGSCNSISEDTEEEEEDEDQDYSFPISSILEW

[6] = biological target: Fibroblast growth factor 2 (Homo sapiens) (UniProt P09038); experiment: basic fibroblast growth factor binding to printed compounds – biochemical, small-molecule microarray, 635/667 nm fluorescence, primary screen (AID 1133); conditions: FGF2, fluorescence 635/667, higher = more signal
Sequence of Fibroblast growth factor 2 (Homo sapiens) (P09038 whole entry, looked up): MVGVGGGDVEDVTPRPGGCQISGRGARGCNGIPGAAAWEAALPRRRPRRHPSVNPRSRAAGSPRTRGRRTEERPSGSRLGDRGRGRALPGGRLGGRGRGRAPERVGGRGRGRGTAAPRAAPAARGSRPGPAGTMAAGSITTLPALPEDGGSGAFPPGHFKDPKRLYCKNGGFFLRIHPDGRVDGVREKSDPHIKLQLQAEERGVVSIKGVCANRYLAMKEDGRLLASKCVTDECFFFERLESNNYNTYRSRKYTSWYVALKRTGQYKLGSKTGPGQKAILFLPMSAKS

[7] = JC-1 mitochondrial potential readout, lung cancer cells – cell-based, A549, JC-1 fluorescence, basal, 24 h, 100 nL, profiling panel (AID 1138); conditions: higher = more signal;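 note: A549 lung adenocarcinoma cells under basal conditions with no added stimulus; test concentration not given here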
Lefty1 = Lefty1 protein binding to printed compounds – biochemical, small-molecule microarray, 635/667 nm fluorescence, primary screen (AID 1139); conditions: fluorescence 635/667, higher = more signal
[8] = tested on: wheat germ agglutinin (Triticum aestivum), Alexa647-labelled; experiment: Alexa647-WGA lectin binding to printed small molecules – biochemical, small-molecule microarray, 635/667 nm fluorescence, artefact control for SMM control-protein annotation, profiling panel (AID 1140); conditions: WGA-A647 binding, 635 nm fluorescence, higher = more signal;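 note: score merges 667 nm feature emission with signal to noise over triplicate slides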
[9] = biological target: Luciferin 4-monooxygenase (Photinus pyralis) (UniProt P08659); experiment: inhibition of purified Photinus pyralis luciferase – biochemical, luminescence, purified enzyme, 2006 set, primary screen (AID 1141); conditions: purified firefly luciferase, SteadyGlo luminescence, 30 min; higher = more signal, called active from +8 up or from −8 down;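 note: cell-free assay with purified firefly luciferase at 100 ng per well in PBS; test concentration not given here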
Sequence of Luciferin 4-monooxygenase (Photinus pyralis) (P08659 whole entry, looked up): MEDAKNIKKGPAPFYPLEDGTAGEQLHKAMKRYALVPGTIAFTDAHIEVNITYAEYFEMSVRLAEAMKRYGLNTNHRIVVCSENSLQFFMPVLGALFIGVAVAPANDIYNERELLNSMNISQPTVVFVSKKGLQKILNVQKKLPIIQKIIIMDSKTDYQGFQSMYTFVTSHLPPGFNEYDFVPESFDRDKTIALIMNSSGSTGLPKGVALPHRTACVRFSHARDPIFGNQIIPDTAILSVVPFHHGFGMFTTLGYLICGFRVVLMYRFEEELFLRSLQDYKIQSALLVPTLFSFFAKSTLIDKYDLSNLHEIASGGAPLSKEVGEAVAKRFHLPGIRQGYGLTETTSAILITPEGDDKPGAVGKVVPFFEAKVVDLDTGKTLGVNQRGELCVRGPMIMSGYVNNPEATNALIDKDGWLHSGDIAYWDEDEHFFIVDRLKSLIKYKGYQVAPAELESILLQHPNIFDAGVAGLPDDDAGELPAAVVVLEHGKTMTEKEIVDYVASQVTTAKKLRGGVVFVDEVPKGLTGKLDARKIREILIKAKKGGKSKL

[10] = tested on: Wnt5a (protein binding on small-molecule microarray); experiment: small molecules binding Wnt5a protein – biophysical, small-molecule microarray, 635/667 nm fluorescence, primary screen (AID 1142); conditions: 635 nm fluorescence, higher = more signal;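 note: fluorescence read at 667 nm with signal to noise per printed feature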
[11] = ATP-based viability of Huh7 replicon cells – cell-based, CellTiter-Glo luminescence, basal, 48 h, cytotoxicity control for HCV replication inhibitor project, primary screen (AID 1143); conditions: higher = more signal, called active from +8 up or from −8 down;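 note: Huh7 hepatoma cells carrying a hepatitis C replication reporter with no stimulus; test concentration not given here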
[12] = Pseudomonas biofilm growth suppression – PAO1 strain, BacTiter-Glo luminescence, LB-PBS, primary screen (AID 1144); conditions: P. aeruginosa PAO1 biofilm, 12 h, higher = more signal
[13] = basal CRE-LacZ reporter activity in PC12 – cell-based, unstimulated, primary screen (AID 1145); conditions: no forskolin, luminescence, 4.5 h, higher = more signal, called active from +8 up or from −8 down
[14] = forskolin-driven CRE-LacZ activity in PC12 – cell-based, CRE-LacZ reporter, forskolin-stimulated, primary screen (AID 1146); conditions: luminescence, 4.5 h, higher = more signal, called active from +8 up or from −8 down;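 note: PC12 cells with 6xCRE LacZ reporter stimulated by forskolin 10 µM; beta-galactosidase reporter signal reflecting CREB driven transcription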
[15] = biological target: Streptavidin (Streptomyces avidinii) (UniProt P22629); experiment: compounds binding control protein streptavidin – biophysical, small-molecule microarray, 635/667 nm fluorescence, artefact control for SMM compound annotation, primary screen (AID 1147); conditions: higher = more signal;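 note: signal reflects streptavidin binding to arrayed compounds as a control protein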
Sequence of Streptavidin (Streptomyces avidinii) (P22629 whole entry, looked up): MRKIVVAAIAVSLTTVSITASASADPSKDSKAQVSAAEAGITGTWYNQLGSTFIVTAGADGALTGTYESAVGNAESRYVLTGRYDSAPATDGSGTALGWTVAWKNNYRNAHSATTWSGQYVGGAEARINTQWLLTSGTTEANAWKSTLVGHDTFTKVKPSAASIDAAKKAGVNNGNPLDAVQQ

[16] = probe aInhba binding on compound microarray – biochemical, small-molecule microarray, 635/667 nm fluorescence, primary screen (AID 1148); conditions: higher = more signal;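 note: score merges 667nm spot fluorescence with signal-to-noise for antibody binding to printed compounds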
Torsin-1A (Homo sapiens) [17] = biological target: Torsin-1A (Homo sapiens) (UniProt O14656); experiment: TOR1A wild-type binding on microarray – cell lysate, small-molecule microarray, lysate, 635/667 nm, primary screen (AID 1149); conditions: COS7 hTOR1A-WT lysate, 635 nm fluorescence, higher = more signal
Sequence of Torsin-1A (Homo sapiens) (O14656 whole entry, looked up): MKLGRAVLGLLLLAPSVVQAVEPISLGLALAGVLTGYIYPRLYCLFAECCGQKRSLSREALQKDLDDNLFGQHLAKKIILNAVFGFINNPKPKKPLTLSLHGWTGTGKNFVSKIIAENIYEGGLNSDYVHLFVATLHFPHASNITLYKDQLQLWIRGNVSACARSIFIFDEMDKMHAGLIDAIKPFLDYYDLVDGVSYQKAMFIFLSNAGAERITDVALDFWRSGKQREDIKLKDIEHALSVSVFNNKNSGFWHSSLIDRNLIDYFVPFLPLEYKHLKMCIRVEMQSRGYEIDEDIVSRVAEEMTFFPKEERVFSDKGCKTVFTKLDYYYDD

Torsin-1A (Homo sapiens) [18] = biological target: Torsin-1A (Homo sapiens) (UniProt O14656); experiment: torsin A mutant lysate binding on microarrays – cell lysate, small-molecule microarray, COS7 lysate, 635/667 nm fluorescence, primary screen (AID 1150); conditions: COS7 hTOR1A mutant lysate, 635 nm fluorescence, higher = more signal;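 note: score pools 667 nm emission and signal to noise measuring lysate protein binding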
[19] = tested on: Sonic hedgehog protein (Shh); experiment: Sonic hedgehog microarray binding compounds – biochemical, small-molecule microarray, 635/667 nm fluorescence, primary screen (AID 1151); conditions: 635 nm fluorescence, higher = more signal;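 note: Shh protein binding to compounds spotted on small-molecule microarray slides; score combines spot fluorescence intensity with signal-to-noise across triplicate slides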

Structure (SMILES) | composite z-score [1] | composite z-score [2] | composite z-score [3] | composite z-score [4] | composite z-score [5] | composite z-score [6] | z-score [7] | composite z-score (Lefty1) | composite z-score [8] | z-score [9] | composite z-score [10] | z-score [11] | z-score [12] | z-score [13] | z-score [14] | composite z-score [15] | composite z-score [16] | composite z-score (Torsin-1A (Homo sapiens) [17]) | composite z-score (Torsin-1A (Homo sapiens) [18]) | composite z-score [19]
COC(=O)C1=CC(CCCO)=CC(C2CC2)N(Cc2sc3ccccc3c2Cl)C=C1C(=O)OC (stereo not given) | 3.11 | 1.25 | 1.31 | 1.04 | 0.939 | 0.0634 | 1.14 | 0.222 | 0.728 | -0.96 (inactive) | 0.351 | -3.83 (inactive) | 0.989 (inactive) | -0.464 (inactive) | 0.106 (inactive) | 2.17 | 0.19 | 0.688 | 0.806 | -0.112
COc1ccc([Si](C)(C)[C@H]2[C@H](CCn3cc(CCO)nn3)O[C@@]3(C(=O)N(Cc4ccc(N5CCOC5=O)cc4)c4ccccc43)[C@@H]2C)cc1 | 1.88 | 1.16 | 0.105 | 0.505 | 0.308 | 0.308 | 1.26 | 0.419 | 0.829 | -0.648 (inactive) | -0.0483 | -4.12 (inactive) | 9e-05 (inactive) | 0.469 (inactive) | -2.21 (inactive) | -0.0903 | -0.0044 | 0.676 | 0.806 | 1.59
CN1C=C(C(=O)OCCS(C)(=O)=O)C(C(=O)OCCS(C)(=O)=O)=CC(CCCO)=CC1C1CC1 (stereo not given) | 0.464 | -0.202 | 0.686 | 0.901 | 0.186 | -0.275 | 0.664 | 0.889 | 0.288 | -0.0115 (inactive) | -0.102 | -0.134 (inactive) | -0.483 (inactive) | -0.844 (inactive) | -0.657 (inactive) | 0.207 | -0.128 | -0.0089 | 0.344 | 0.501
CC(C)c1ccc(NN2C(C(O)c3ccc(N(C)C)cc3)C=CC3C(=O)N(c4ccccc4)C(=O)C32)cc1 (stereo not given) | 0.435 | 1.24 | 0.0061 | 0.96 | 1.25 | -0.321 | 0.594 | 0.273 | 0.923 | -0.943 (inactive) | 0.125 | -1.1 (inactive) | -0.666 (inactive) | -0.133 (inactive) | 0.856 (inactive) | 1.76 | 0.268 | 0.074 | 0.658 | -0.0206
CC(C)c1ccc(NN2C(C(O)c3c(F)cccc3Cl)C=CC3C(=O)N(c4ccccc4)C(=O)C32)cc1 (stereo not given) | 0.825 | 1.13 | 0.823 | 0.935 | 1.02 | -0.0904 | -1.27 | -0.0553 | 0.959 | -1.12 (inactive) | 0.658 | -0.78 (inactive) | -0.53 (inactive) | -0.519 (inactive) | 0.746 (inactive) | 1.47 | 0.765 | 0.213 | -0.164 | -0.182
Cc1ccc(F)cc1S(=O)(=O)N[C@@H]1CCN(Cc2ccc(-c3ccccc3)cc2)C1 | -0.0798 | 0.517 | 0.377 | -0.0516 | 0.646 | 0.424 | 0.225 | 0.292 | -0.108 | 0.715 (inactive) | 0.116 | -6.41 (inactive) | 0.00325 (inactive) | 6.48 (inactive) | 0.959 (inactive) | -0.164 | -0.128 | 0.606 | 0.743 | 0.98
CCCCC(CC)C(O)C1C=CC2C(=O)N(c3ccccc3)C(=O)C2N1Nc1ccccc1 (stereo not given) | 0.804 | 1.19 | 0.462 | 0.881 | 0.858 | -0.411 | -0.99 | -0.249 | 1.15 | -0.15 (inactive) | 0.0653 | -2.93 (inactive) | -0.569 (inactive) | 0.253 (inactive) | 0.011 (inactive) | 0.948 | 0.103 | -0.311 | 0.178 | -0.751
COC(=O)[C@@]1(Cc2ccccc2N=[N+]=[N-])COC(c2ccc(OCCCO)cc2)=N1 | 1.19 | 1.16 | 0.676 | 0.492 | 1.27 | 0.3 | 0.719 | -0.57 | 0.439 | -1.93 (inactive) | 0.193 | -2.44 (inactive) | 0.335 (inactive) | 0.675 (inactive) | 1.68 (inactive) | 0.175 | -0.0639 | 0.678 | 1.17 | -0.0614
C=CCOC(=O)[C@H]1[C@@H]2C(=O)O[C@@H](c3ccccc3)[C@@H](c3ccccc3)N2[C@@H](c2ccc(OCCOC(=O)[C@@H]3C[C@@H]4C(=O)N5CCC[C@H]5C(=O)N4[C@@H]3c3ccc(O)cc3)cc2)[C@]12C(=O)Nc1ccccc12 | 1.16 | 1.18 | 0.109 | 0.655 | 1.39 | 1.35 | -1.19 | 1.04 | 0.77 | -0.354 (inactive) | 1.06 | -0.496 (inactive) | -0.506 (inactive) | 0.0124 (inactive) | -0.72 (inactive) | -0.244 | -0.0963 | 0.529 | 0.853 | 1.23
O=C(NCc1ccccc1)[C@]1(CCS(=O)(=O)c2ccccc2)N=C(c2ccc(OCCCO)cc2)O[C@@H]1c1ccccc1 | 1 | 1.18 | 0.471 | 0.939 | 0.919 | -0.0072 | -0.864 | 0.469 | 0.785 | 0.781 (inactive) | 0.721 | -2.63 (inactive) | -0.422 (inactive) | -1.04 (inactive) | 0.0925 (inactive) | 0.959 | 0.111 | 0.129 | 0.585 | 0.16
